Where “and” joins values, the source holds several entries; their conditions need not be identical. Equal values may be shown once. About 11,000 (3.5%) of roughly 310,000 compounds were called active. Roughly 4% stayed inconclusive and do not appear here. The sample as a whole holds a higher share of actives than the screen did. Unmarked numbers belong to inactive results. Calls follow the shape of the dose curve; as a rule, active = well fitted inhibition curve with a large enough effect; inconclusive = small, poorly fitted or top-dose-only effect, or another doubt; inactive = no such curve, though single readings can be large or run the other way.
What follows are molecules tested against 4'-phosphopantetheinyl transferase ffp (Bacillus subtilis) (UniProt Q9F4F7) (assay: qHTS Assay for Inhibitors of Bacillus subtilis Sfp phosphopantetheinyl transferase (PPTase)). Conditions: Biochemical Sfp PPTase activity.
Method in brief: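 Step 1, compound plus 15 nM Sfp-PPTase, 15 min, room temperature. Step 2, add rhodamine-CoA (5 uM) and BHQ-2-YbbR (12.5 uM). Step 3, read 525/598 nm fluorescence at 0 and 30 min.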
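Also: the enzyme is Sfp with the accession as filed and its product quenches rhodamine fluorescence.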
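For largest response in the series, negative = inhibition in this document: 0% = enzyme reaction without inhibitor and -100% = no enzyme wells.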
Potency is read from the fitted curve at half-maximal effect.

SMILES	largest response in the series, negative = inhibition	Potency
COc1cccc(OC)c1C(=O)Nc1ccc2c(c1)n(C)c(=O)n2C	6.56%	–
OCC(CO)NC1C[C@](O)(CO)[C@@H](O)[C@H](O)[C@H]1O (stereo partly drawn)	7.78%	–
CCOC(=O)C1=C(C(=O)OCC)C(C(=O)OCC)N(S(=O)(=O)C(F)(F)F)c2ccccc21 (stereo not drawn)	6.6%	–
CC(C)c1ccc(NC(=O)[C@@H](NC(=O)N2CC(=O)Nc3ccccc32)C(C)C)cc1	4.22%	–
Cc1ccc(S/C(=N\S(=O)(=O)c2ccc(Cl)cc2)c2ccccc2)cc1	–	56.2 µM (active)
Cc1c(Cl)c([N+](=O)[O-])nn1CC(=O)NCCCN1CCOCC1	1.31%	–
CCOC(=O)C1(Cc2cccc(OC)c2)CCN(Cc2csc(C(C)=O)c2)CC1	5.75%	–
CC(C)(C)NCC(O)COc1cccc2[nH]c(=O)[nH]c12 (stereo not drawn)	6.07%	–
COc1ccc(-c2cc(C(=O)NC(Cc3c[nH]c4ccccc34)C(=O)O)c(C)o2)cc1OC (stereo not drawn)	–	35.5 µM (active)
CCC(CC)C(=O)Nc1c2c(nn1-c1ccc(C)cc1)CS(=O)(=O)C2	4.15%	–
CCOc1ccc(Cn2nnc(C(=O)NCc3ccccc3)c2N)cc1	9.87%	–
OCCC(O)CO (stereo not drawn)	-2.96% and -0.468% and 9.51%	–
COc1ccc(OC)c(Nc2nc(-c3ccc(O)c(O)c3)cs2)c1	-45.7%	–
COC(CNC(=O)c1ccc2c(c1)ncn2-c1cc(C)cc(C)c1)OC	8.91%	–
Cc1cc(=O)oc2c(C)c(OCC(=O)NCCc3ccc(S(N)(=O)=O)cc3)ccc12	11%	–
O=C(Nc1ccc(NC(=O)c2ccco2)c(Cl)c1)c1cccc([N+](=O)[O-])c1	5.01%	–
NCCCNCCCCN(CCCN)/[N+]([O-])=N/O	-7.71%	–
O=CN1CCN(C(=O)c2ccc3c(c2)OCO3)CC1	5.66%	–
O=C(c1ccccc1)N1CCN(c2ccc([N+](=O)[O-])c(NCc3ccco3)c2)CC1	10.8%	–
Cn1c(-c2ccco2)nc2cc3ccccc3cc21	–	56.2 µM (active)
OCCNc1nc(Nc2ccc(Cl)c(Cl)c2)nc2ccccc12	–	79.4 µM (active)
CCOC(=O)c1c(NC(=S)NC)sc2c1CCCC2	7.02%	–
CCCCC(CC)CNCc1cccn1CCN1CCOCC1 (stereo not drawn)	-12.1%	–
CC(C)[C@H](NC(=O)N1c2ccccc2NC(=O)[C@@H]1C(C)C)C(=O)N[C@H](C(=O)O)c1ccccc1	21%	–

SMILES	largest response in the series, negative = inhibition	Potency
CCN(CC)C(=O)c1sc2nc(-c3ccccc3)ccc2c1N	–	20 µM (active)
Cc1noc(NS(=O)(=O)c2ccc(NC(=O)c3oc4ccc(F)cc4c3C)cc2)c1C	14.6%	–
CCOc1ccccc1NS(=O)(=O)c1c[nH]c(C(=O)OC)c1	4.59%	–
CC(C)C(=O)Nc1nnc(SCC(=O)N2C(C)CCCC2C)s1 (stereo not drawn)	-17.7%	–
Cc1ccc(S(=O)(=O)NCCC(=O)Nc2cccc(S(N)(=O)=O)c2)cc1C	-1.6%	–
Cc1cc(=O)cc(C)[nH]1	15%	–
Cc1ccc(NC(=O)c2cc(-c3ccccc3O)n[nH]2)cc1C	13.9%	–
Fc1ccc(COc2ccc(-c3nnco3)cc2)cc1	12.8%	–
Cc1cc(=O)[nH]c(N/N=C/c2ccc3c(c2)OCCO3)n1	–	56.2 µM (active)
COc1ccccc1C1CCN(C(=S)Nc2ccc(Br)cc2)CC1	16.1%	–
CCOC(=O)c1ccc(-c2ccc(C(=O)Nc3cccnc3)o2)cc1	–	44.7 µM (active)
C/C=C/C(=O)Nc1nnc(C(C)C)s1	-3.92%	–
COc1ccccc1NC(=O)c1ccc(N2CC3CC(C2)c2cccc(=O)n2C3)c(NC(=O)c2cccnc2)c1 (stereo not drawn)	–	31.6 µM (active)
Cc1cc(C)nc(N/N=C/c2c(C)oc3ccccc23)n1	-2.54%	–
Cc1ccc(C)c(NC(=O)CCC(=O)NNC(=O)c2cccs2)c1	3.73%	–
CCOC(=O)N1CCN(S(=O)(=O)c2ccc(-n3cnnn3)cc2)CC1	6.31%	–
COc1ccc(CNC(=O)c2nnn(CC(=O)Nc3cc(C)cc(C)c3)c2N)cc1	-8.71%	–
O=C(c1cc(C(=O)N2CCN(c3ccc(F)cc3)CC2)cc([N+](=O)[O-])c1)N1CCN(c2ccc(F)cc2)CC1	21.7%	–
Cn1c(SCC(=O)N2CCCC2)nnc1-c1cccs1	5.11%	–
CCCn1c2ccccc2c2cnn(CC(=O)NCCCN3CCCCC3CC)c(=O)c21 (stereo not drawn)	4.88%	–
O=[N+]([O-])c1ccccc1/C=N/n1c(COc2ccccc2)n[nH]c1=S	–	56.2 µM (active)
COc1ccc2c3c1OC1CC(O)C=C[C@@]31CCN(C)C2 (stereo partly drawn)	17%	–
O=C(Oc1ccccc1Cl)c1ccc(N2CCOCC2)c([N+](=O)[O-])c1	-20.5%	–
Cc1ccc(C(=O)N2CCC(n3nccc3NC(=O)Nc3cccc(F)c3)CC2)cn1	4.54%	–

From PubChem BioAssay AID1490 (National Center for Advancing Translational Sciences (NCATS), 2009)
